Consider 42 sequences from PMC10726135, “HNF4α isoforms regulate the circadian balance between carbohydrate and lipid metabolism in the liver”.

The full ranking holds about 18,000 sequences; the median of “log2 normalized intensity” is about 0.36, and the highest 2% start at about 7.3. Shown is part of a subset that was picked to be rich in the highest values.

The experiment addresses T1, HNF4alpha8 (COS-7 nuclear extract) (Homo sapiens, UniProt P41235-5 1-452).
T1 sequence: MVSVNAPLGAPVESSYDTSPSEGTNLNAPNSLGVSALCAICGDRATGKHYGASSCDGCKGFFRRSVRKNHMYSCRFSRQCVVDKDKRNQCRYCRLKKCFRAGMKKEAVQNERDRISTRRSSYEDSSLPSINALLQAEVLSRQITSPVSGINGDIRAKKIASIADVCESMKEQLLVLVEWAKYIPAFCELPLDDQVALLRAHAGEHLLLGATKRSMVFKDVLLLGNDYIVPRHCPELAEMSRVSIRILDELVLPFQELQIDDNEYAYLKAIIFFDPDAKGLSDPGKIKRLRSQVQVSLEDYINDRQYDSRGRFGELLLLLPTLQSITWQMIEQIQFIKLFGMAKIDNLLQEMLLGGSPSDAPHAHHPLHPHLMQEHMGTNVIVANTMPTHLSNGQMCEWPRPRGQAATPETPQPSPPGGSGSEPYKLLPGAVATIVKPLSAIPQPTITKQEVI
Nature of the experiment: protein-binding microarray; COS-7 nuclear extract on double-stranded Agilent 4x180k PBM; binding buffer, salt, pH and temperature not given in the material; high values mean tight binding. The following applies: chain copies: 2; label: 3' end of strand 1 on the slide; dsDNA, one strand shown. The essentials: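 Using CaPO4, COS-7 cells were transiently transfected with a human HNF4α isoform expression vector, and their nuclear extracts were applied to a custom Agilent SurePrint G3 4x180k double-stranded oligonucleotide array (~60 nt; ~44,000 test sequences in quadruplicate). Bound HNF4α was imaged at 2-µm resolution with an Agilent G2565CA scanner. Agilent software supplied the background-corrected, normalized gProcessedSignal that serves as the binding signal.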
With “GGCATTAATTCTTCTTTGAAAGTTTGGTGGGCCTAGGGAGATTAGAGTATCGGTCGA”, the binding signal was determined as 1.65 log2 normalized intensity.
As for “GACATAAATCACATTGTTAGCATAGCCTATGCCTAGGGAGATTAGAGTATCGGTCGA”, the binding signal was determined as -0.813 log2 normalized intensity.
For the sequence “TGATCCATTCTACCCCTGTGGTTGACCTTTGCCTAGGGAGATTAGAGTATCGGTCGA”, the binding signal was 8.51 log2 normalized intensity.
On to “TATTTACATACCTTAGGCTGTGCATATTGGGCCTAGGGAGATTAGAGTATCGGTCGA”, for which the binding signal worked out at 0.994 log2 normalized intensity.
To “CGCCGCCTCTGCCTCTTGACCCCTTGGCCCGCCTAGGGAGATTAGAGTATCGGTCGA” belongs 5.9 log2 normalized intensity; to “AGTTGGAAAATATTTCTCTGAACTTTGACCGCCTAGGGAGATTAGAGTATCGGTCGA”, 8.68 log2 normalized intensity; to “GAATGTTGAACCTTTCTTTGTCTTTGCAATGCCTAGGGAGATTAGAGTATCGGTCGA”, 1.98 log2 normalized intensity.
In the case of “GGCCGTGAAGCCGTCCTGTCCTGGACTTTCGCCTAGGGAGATTAGAGTATCGGTCGA”, the binding signal was 4.47 log2 normalized intensity.
As to “ACTGATCTCTGGCTTGATCCCTGAACTTTGGCCTAGGGAGATTAGAGTATCGGTCGA”, the binding signal stood at 4.37 log2 normalized intensity.
To “GATTGACTCAGGCATTCTGACCTTTGTCTCGCCTAGGGAGATTAGAGTATCGGTCGA” belongs 7.94 log2 normalized intensity.
For the sequence “TGACCTTTGCCTCATTCTTATTGCCTCATGGCCTAGGGAGATTAGAGTATCGGTCGA”, the binding signal turned out to be 4.2 log2 normalized intensity.
“CCTTTGGACTGTGACCCCACCTCTCAGACAGCCTAGGGAGATTAGAGTATCGGTCGA”: the binding signal amounted to 5.4 log2 normalized intensity.
Consider “AAAGGCTGTCACACTTGCCCTTTGCCCTCAGCCTAGGGAGATTAGAGTATCGGTCGA”, for which the binding signal was 8.84 log2 normalized intensity.
As to “CCTCTTGCGTGTTATCTATGGAACATGGACGCCTAGGGAGATTAGAGTATCGGTCGA”, the binding signal stood at 2.5 log2 normalized intensity.
“AGAGCAAGGGTCAAGGGTCATTTGTTTTTAGCCTAGGGAGATTAGAGTATCGGTCGA”: the binding signal amounted to 6.31 log2 normalized intensity.
In the case of “ATCAGAGCTGGATGTGAGTTATGACTACTTGCCTAGGGAGATTAGAGTATCGGTCGA” it was 0.62 log2 normalized intensity; in that of “CTAGGAAACTGACCTTTGCTCATGACTATTGCCTAGGGAGATTAGAGTATCGGTCGA”, 6.61 log2 normalized intensity; in that of “AAGACCCAAGGCGTATGAAGCTTTGACCCTGCCTAGGGAGATTAGAGTATCGGTCGA”, 5.29 log2 normalized intensity.
Consider “CTTTTCTGCTTTTGGAATTTGACCTCATTTGCCTAGGGAGATTAGAGTATCGGTCGA”, for which the binding signal worked out at 7.55 log2 normalized intensity.
With “GGGCCCTGACCTCAAGTGACCTTTGACCTCGCCTAGGGAGATTAGAGTATCGGTCGA”, the binding signal came to 12 log2 normalized intensity.
To “TTACATGCCTTATCTGGTTCAAAGGTCATTGCCTAGGGAGATTAGAGTATCGGTCGA” belongs 8.2 log2 normalized intensity.
Turning to “AAAAACACCTGGTTCCTTGCAAGATAAGGGGCCTAGGGAGATTAGAGTATCGGTCGA”, the binding signal was found to be -0.239 log2 normalized intensity.
In the case of “CTGCAGTGTGACCTTTGCCTTCTTGACATCGCCTAGGGAGATTAGAGTATCGGTCGA” it was 6.8 log2 normalized intensity; in that of “GAGGAAAACCAGCTCAGTGGAAATTGTCCTGCCTAGGGAGATTAGAGTATCGGTCGA”, 0.989 log2 normalized intensity.
Turning to “AAAGTTCAGTTGCAAAGAACAGAATCCAGTGCCTAGGGAGATTAGAGTATCGGTCGA”, the binding signal was -0.777 log2 normalized intensity.
With “GGTTCTTCCACGACTCCCCCGCTCACCCCTGCCTAGGGAGATTAGAGTATCGGTCGA”, the binding signal amounted to 5.08 log2 normalized intensity.
“GAATCAATGCCTGATTCCAAAGTCCACTTTGCCTAGGGAGATTAGAGTATCGGTCGA”: the binding signal came to 7.71 log2 normalized intensity.
Turning to “TATACCTGTACACTTACAAGTGTACAAAGGGCCTAGGGAGATTAGAGTATCGGTCGA”, the binding signal came to 2.96 log2 normalized intensity.
In the case of “CTATCTCAGATAGCTTTAGCCGGACTTTGTGCCTAGGGAGATTAGAGTATCGGTCGA” it was 5.85 log2 normalized intensity; in that of “AAAAGGATGCTAGGTTTGTGAGTCCAAAGGGCCTAGGGAGATTAGAGTATCGGTCGA”, 5.08 log2 normalized intensity.
For the sequence “GCTAGTAAGGAGCTGAGTCATAGTGGACTTGCCTAGGGAGATTAGAGTATCGGTCGA”, the binding signal was determined as 4.03 log2 normalized intensity.
As for “TAAGACTAACCTTTGACCATCCACGGATGCGCCTAGGGAGATTAGAGTATCGGTCGA”, the binding signal came out at 5.5 log2 normalized intensity.
To “AACTATGCAGTGTCCATGGTGACCATGTGAGCCTAGGGAGATTAGAGTATCGGTCGA” belongs 1.71 log2 normalized intensity.
In the case of “TCTTTGCACTTGATGTTCCCCCTCCCTGGAGCCTAGGGAGATTAGAGTATCGGTCGA”, the binding signal stood at 4.84 log2 normalized intensity.
Consider “GAAAAGGCCTGACCTTTGCCCTCTGGCCCTGCCTAGGGAGATTAGAGTATCGGTCGA”, for which the binding signal is 9.29 log2 normalized intensity.
Take “CATCTGGGCAAGGTGTCAACCTTCATTCTCGCCTAGGGAGATTAGAGTATCGGTCGA”: the binding signal was determined as 0.575 log2 normalized intensity.
As to “GAACTCTGACCTTTGCCCCCAGCCTCTCACGCCTAGGGAGATTAGAGTATCGGTCGA”, the binding signal came out at 9.22 log2 normalized intensity.
With “TCCTTTTATCTTACATGCCTTATCTGGTTCGCCTAGGGAGATTAGAGTATCGGTCGA”, the binding signal worked out at 1.64 log2 normalized intensity.
In the case of “ATTTGACCCTTGGCCAGGTGCAGTGGCTCAGCCTAGGGAGATTAGAGTATCGGTCGA” it was 3.54 log2 normalized intensity; in that of “TGTGCTAGATACTGGAGATATGTTGCTGGAGCCTAGGGAGATTAGAGTATCGGTCGA”, 0.67 log2 normalized intensity; in that of “ACTTTGACCTTGTTTTCAATGACTACCTGTGCCTAGGGAGATTAGAGTATCGGTCGA”, 2.13 log2 normalized intensity.
Turning to “TATTGAGAAGAAACCTTTGCCCAACAGGATGCCTAGGGAGATTAGAGTATCGGTCGA”, the binding signal was 2.13 log2 normalized intensity.
